HP1b binding inh: HTS for Inhibitors of HP1-beta Chromodomain Interactions with Methylated Histone Tails | Potency, µM (doses to about 114 µM), for inactives: top-dose activity change, negative = inhibition, usual class: inhibitors | AlphaScreen HP1-beta / biotin-H3K9me3 peptide binding | actives 0.56% (n = 390,000) | AID 540317, 2011 | Chromobox protein homolog 1 (Homo sapiens), P83916; further: nearly all actives have a fitted effect of over 70% in size
Target sequence (P83916 whole entry, looked up): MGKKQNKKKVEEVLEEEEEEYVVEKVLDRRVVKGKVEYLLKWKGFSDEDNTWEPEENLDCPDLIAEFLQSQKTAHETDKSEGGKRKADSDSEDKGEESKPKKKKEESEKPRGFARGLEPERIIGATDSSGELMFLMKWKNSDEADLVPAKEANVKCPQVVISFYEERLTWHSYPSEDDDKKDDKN
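AlphaScreen: HP1-beta (50 nM) preformed 30 min with biotin-H3(1-18)K9me3 peptide (50 nM) in PBS pH 7.4, 0.01% Tween-20. Compound added for 30 min at RT, then streptavidin donor/nickel chelate acceptor beads (10 ug/mL) for 30 min.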
JMJD2A Tudor inh: qHTS Assay for Inhibitors of JMJD2A-Tudor Domain. Lysine-specific demethylase 4A (Homo sapiens), O75164. AlphaScreen JMJD2A-Tudor / H3K4me3 peptide binding. Potency, µM (highest dose often 114 µM), for inactives: at the top dose activity change, negative = inhibition, usual class: inhibitors. actives 4.4% (n = 390,000). AID 504339, 2011; further: on the % scale 0 is the no-effect control and ±100 the full control effect; nearly all actives have a fitted effect of over 50% in size
G9a block: qHTS Assay for Inhibitors of Histone Lysine Methyltransferase G9a | G9a H3K9 monomethylation, AlphaScreen, 2 h | Potency, µM (titrated, usually from 102 µM), for the others: at the top dose activity, negative = inhibition, most hits filed as inhibitors | actives 8.8% (n = 350,000) | AID 504332, 2011; further: on the % scale 0 is the no-effect control and ±100 the full control effect; nearly all actives have a fitted effect of over 75% in size
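G9a (20 nM) preincubated 15 min RT with compounds, then 500 nM biotinylated H3K9 peptide and 20 uM SAM added; 2 h RT reaction. Monomethyl-H3K9 product detected by AlphaScreen with anti-H3K9me1 antibody, streptavidin donor and anti-rabbit IgG acceptor beads.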
VDR inh: Inhibitors of the vitamin D receptor (VDR): qHTS; actives 0.93% (n = 400,000); Potency, µM, without a hit: max response, negative = inhibition, most hits filed as inhibitors; VDR-SRC2-3 peptide fluorescence polarization, 2 h; AID 504847, 2011; Vitamin D3 receptor (Homo sapiens), P11473; further: on the % scale 0 is the no-effect control and ±100 the full control effect
Target sequence (P11473 whole entry, looked up): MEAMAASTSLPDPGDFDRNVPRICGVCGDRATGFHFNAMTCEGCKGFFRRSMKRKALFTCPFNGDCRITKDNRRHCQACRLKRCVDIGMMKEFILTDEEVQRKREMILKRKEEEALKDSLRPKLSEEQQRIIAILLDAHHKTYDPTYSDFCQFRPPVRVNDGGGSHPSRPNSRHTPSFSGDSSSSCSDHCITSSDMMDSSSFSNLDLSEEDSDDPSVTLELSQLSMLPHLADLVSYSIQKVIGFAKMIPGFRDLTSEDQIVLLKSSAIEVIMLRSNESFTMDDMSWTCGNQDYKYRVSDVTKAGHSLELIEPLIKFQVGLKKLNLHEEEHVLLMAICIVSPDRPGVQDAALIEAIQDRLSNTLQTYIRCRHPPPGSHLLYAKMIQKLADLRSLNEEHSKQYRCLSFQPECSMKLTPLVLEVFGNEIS
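Fluorescence polarization assay of small-molecule disruption of VDR binding to coregulator peptide SRC2-3. Compounds and controls pin-transferred, then read after 2 h incubation at ambient room temperature.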
BAZ2B inh: qHTS Assay for Inhibitors of BAZ2B. Bromodomain adjacent to zinc finger domain protein 2B (Homo sapiens), Q9UIF8. AlphaScreen BAZ2B-H3K14Ac peptide displacement. Potency, µM (series often up to 114 µM), inactives show at the top dose activity change, negative = inhibition, actives largely listed as inhibitors. actives 4.4% (n = 360,000). AID 504333, 2011; further: on the % scale 0 is the no-effect control and ±100 the full control effect; nearly all actives have a fitted effect of over 60% in size
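Compounds, titrated to a top concentration of 110 uM, were incubated 30 min at room temperature with preformed BAZ2B/acetyl-K14 H3 peptide complex (50 nM each). Proximity signal was measured by AlphaScreen after 20 min with beads.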
PLK1 PBD block: qHTS for Inhibitors of PLK1-PDB (polo-like kinase 1 - polo-box domain): Primary Screen. Potency, µM, inactives show max response, negative = inhibition, most hits filed as inhibitors. Plk1 PBD binding of FITC phosphopeptide, fluorescence polarization. Serine/threonine-protein kinase PLK1 (Homo sapiens), P53350. AID 720504, 2013. actives 2.8% (n = 360,000); further: series mostly up to about 57 µM; on the % scale 0 is the no-effect control and ±100 the full control effect; nearly all actives have a fitted effect of over 65% in size
* marks the source's active call; other numbers are inactive results; ? = inconclusive; · = not tested or not shown; [ ] = remark or other dose. Shown are actives, neighbours in structure and some others; about 11% of the full set was active somewhere. The call rests on the fitted dose curve; in most records, active means well fitted curve in the direction sought with a large enough effect; inconclusive means small, poorly fitted or top-dose-only effect, or another doubt; inactive means no such curve, though single readings can be large; an effect the other way counts as inactive or inconclusive. Potency means the concentration at half of the fitted maximal effect.

SMILES	HP1b binding inh	JMJD2A Tudor inh	G9a block	VDR inh	BAZ2B inh	PLK1 PBD block
COc1cccc(CN2CCN(Cc3ccccc3C(F)(F)F)CC2)c1	20µM*	28µM*	4.5µM*	12%	25µM*	-6%
Cc1cccc(N=Cc2[nH]c3ccc(Br)c(Cl)c3c2O)c1	?	?	10µM*	-8%	-13%	1%
Cc1sc(-n2cccc2)c(C(=O)O)c1C	28%	-36%	1%[59 µM]	-5%	50µM*	-14%
COc1ccc(C(CNC(=O)c2cccc3cccnc23)N(C)C)cc1 (stereo not drawn)	-20%	-25%	?	-3%	-8%	-2%
NC(N)=Nc1nc(C2COc3ccccc3O2)cs1 (stereo not drawn)	-4%	-32%	6%[59 µM]	-8%	-31%	-6%
CCOc1ccc(OCCOc2ccc(/C=C/C(=O)O)cc2OCC)cc1	6%	-7%	?	-6%	-2%	-6%
Cc1cc(Oc2nc3ccccn3c(=O)c2/C=C(\C#N)c2nc3ccccc3s2)ccc1Cl	38%	-18%	10µM*	-27%	-2%	·
Cc1cc(C)c2c3c(oc2n1)C(=O)N(c1cccc(Cl)c1)CC(=O)N3	22%	6%	·	20%	0%	6%
CC(C)NC(=O)COC(=O)CNC(=O)C1CCCCC1	10%[57 µM]	-11%[57.1 µM]	·	-8%	·	·
Cc1ccc(-c2c(C#N)c(N)nc3c2CCCCC3)cc1	39%	-10%	14%	7%	6%	-5%
COc1cc(/C=N/n2c(C3CCCCC3)n[nH]c2=S)ccc1O	?	11µM*	3.5µM*	-28%	-14%	?
O=C(NNc1ccc(O)cc1)c1ccc(Br)cc1	?	?	1.6µM*	?	?	-28%
COc1ccc(CCN(CC(=O)NCc2ccc(F)cc2)C(=O)c2snc(C(N)=O)c2N)cc1OC	-14%	-14%	-7%[59 µM]	23%	1%	-5%
CCCCN1CC(=O)N2[C@@H]3c4cc(OC)ccc4OC[C@@H]3[C@H](C(=O)OCC)[C@]2(C)C1=O	18%	?	·	?	·	24µM*
COc1ccc(CCNC(=O)CCC(=O)Nc2ccc3nc(N4CCN(C)CC4)cc(C)c3c2)cc1OC	-21%[57 µM]	79µM*	-2%[59 µM]	-8%	-20%	-16%
O=C(OCC(=O)c1ccc(Cl)s1)c1ccccn1	17%	32µM*	-10%[59 µM]	-14%	56µM*	-5%
COCCSc1nnc(NS(=O)(=O)c2ccccc2)s1	26%	-6%	28µM*	0%	?	?
O=[N+]([O-])c1ccc(Cl)c(CN2CCCCCC2)c1	?	1.3µM*	25µM*	1%	56µM*	-9%
Cn1ccnc1SCC(=O)c1ccc(OC(F)F)cc1	-5%	-10%	?	0%	-4%	-7%
Cc1cccc(-c2oc(C)c(C)[n+]2[O-])c1	2%	45µM*	?	-1%	-4%	-13%
N#CCOC(=O)c1sccc1-n1cccc1	5%	-8%	5%[59 µM]	6%	-6%	-1%
N#CCC(=O)NNc1c([N+](=O)[O-])cc(C(F)(F)F)cc1[N+](=O)[O-]	?	?	50µM*	-11%	50µM*	-10%
O=C(COC(=O)c1cc(-c2ccco2)nc2ccccc12)NCc1ccccc1	26%	-8%	45µM*	-11%	10%	-16%
Cc1ccc(-n2c(-c3ccccc3)n[nH]c2=S)c(C)c1	41%	?	1.8µM*	-8%	-5%	-8%
Cc1c(O)ccc(/C(Cc2ccc3ccccc3n2)=N\N)c1O	10%	?	8.9µM*	-17%	?	9%
SMILES	HP1b binding inh	JMJD2A Tudor inh	G9a block	VDR inh	BAZ2B inh	PLK1 PBD block
COc1ccc(-c2nnc3ccc(SCC(=O)N4CCCC4)nn23)cc1	43%	-9%	50µM*	-10%	9%	-2%
c1csc(-c2nn3c(C4COc5ccccc5O4)nnc3s2)c1 (stereo not drawn)	-35%	-32%	5µM*	?	-3%	24µM*
O=C(Nc1ccc(Nc2ccccc2)cc1)c1ccc(Cl)cc1	27%	-2%	·	2%	·	6%
O=C(c1ccc([N+](=O)[O-])c(CS(=O)(=O)c2ccc(Cl)cc2)c1)N1CCCC1	1%	-11%	8%	-3%	8%	0%
CC(C)C(=O)N1CCCC1(C)C(=O)Nc1ccc(-n2cncn2)cc1 (stereo not drawn)	·	·	·	·	·	4%
Cc1c(/C(O)=C2/C(=O)C(=O)N(Cc3cccnc3)C2c2ccccn2)cnn1-c1ccccc1 (stereo not drawn)	7%	?	32µM*	3%	50µM*	-12%
COc1cc(NC(=O)CSc2nnc3c4ccccc4n(C)c3n2)cc(OC)c1OC	-1%	-16%	·	5%	·	·
CCC(C)c1ccccc1OCCCN(C)Cc1ccccc1 (stereo not drawn)	17%	7.1µM*	11µM*	-14%	?	-4%
CC(=O)NCCc1nc2cc(NC(=O)c3ccc([N+](=O)[O-])cc3)ccc2n1C	21%	-4%	5%	17%	-3%	-20%
CCOc1ccccc1OCC(=O)NC1CCSc2ccccc21 (stereo not drawn)	·	·	·	·	·	-9%
CNC(=S)N(Cc1ccc(OC)cc1)C1CC(=O)N(c2ccc(C(=O)OC)cc2)C1=O (stereo not drawn)	·	·	40µM*	·	12%	·
O=C(NCCc1ccccc1)c1ccc2nc(N3CCOCC3)sc2c1	24%	-21%	·	11%	-1%	3%
COc1ccc(-c2c(C#Cc3ccsc3)c3ccccc3n2C)cc1	38%	-14%	32µM*	0%	?	?

Assay outcomes (PubChem BioAssay)
